The panel holds about 83,000 compounds, 20% with a hit somewhere; the sample as a whole holds those more often.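 The endpoint reported here, percent growth, reads 100 for growth as untreated, 0 for no net growth and -100 for all cells dead.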 Values without a mark were called inactive. Rule for the calls: active = growth percent below 10; inactive = the rest.

One assay relates to T-47D breast. Description: NCI-60 one-dose screen, 48 h (100 = growth as untreated, 0 = no growth, -100 = all killed). As to conditions: 10 µM unless noted.
Consider `N#CC1(O)CCCCC1`, for which the growth was 103%. With `O=C(CC(CC(=O)c1ccccc1)c1ccccn1)c1ccccc1`, the growth is 97.2%. The same measure, in the same setting: the same measure for `Oc1ccc(CCC2CCNc3ccccc32)cc1` (configuration not stated): 63.9%.

Another assay has as its system BT-549 breast. Described as above. To be noted: 10 µM unless noted.
Turning to `CC(C)C(C)(C)C(=O)C(C)(C)C(C)(C)C`, the growth is 82%. Turning to `Cc1[nH]nc(C(N)=O)c1[N+](=O)[O-]`, the growth is 109%. The same measure, in the same setting: the same measure for `CCC(C)c1c(N)n(S(=O)(=O)c2ccc(C)cc2)oc1=O` (configuration not stated): 110%. Still for that read-out and setting: the result for `NC(=O)NCCO` reads 101%; that for `O=S1(=O)c2ccccc2Oc2ccccc21`, 113%. With `CCN(C(C)=O)c1ccc([N+](=O)[O-])cc1`, the growth was 117%. Consider `CC(=O)NC(O)C(Cl)Cl` (configuration not stated), for which the growth is 85.9%. On the same count and under the same terms, the result for `Ic1cccs1` reads 107%; that for `COC(=O)c1cccc([N+](=O)[O-])c1`, 131%. For `COC1OC(C(O)C(O)CO)C(O)C(O)C1O` (configuration not stated), the growth was 91%. On to `CC(C)(N)CO[C@H]1C[C@H]2CC[C@@]1(C)C2(C)C`, for which the growth is 93.5%. On the same count and under the same terms, the result for `NNc1ncnc2c1ncn2C1OC(CO)C(O)C1O` (configuration not stated) reads 42.3%; that for `CCOC(C=O)OCC`, 103%.

Take `C/C(=N\N=C(/C)c1cccc([N+](=O)[O-])c1)c1cccc([N+](=O)[O-])c1`: the growth was 46.6%. For the compound `CCCCCC(=O)OCCC1CCCCC1`, the growth was 98.7%. Still for that read-out and setting: the result for `O=C(O)c1ccc([N+](=O)[O-])cc1S(=O)(=O)O` reads 108%. On to `CSc1nc2[nH]ncc2c(=O)[nH]1`, for which the growth is 88.9%. For the compound `C1C[S+]2CC[S+]1CC2`, the growth is 97%.

In another assay the test system is MDA-MB-435 melanoma. The assay is described as above. As to conditions: 10 µM unless noted.
For `CC(C)C(C)(C)C(=O)C(C)(C)C(C)(C)C`, the growth is 108%.

In the case of `Cc1[nH]nc(C(N)=O)c1[N+](=O)[O-]`, the growth was 105%. With `CCC(C)c1c(N)n(S(=O)(=O)c2ccc(C)cc2)oc1=O` (configuration not stated), the growth was 107%. For `C/C(=N\O)c1ccccn1`, the growth was 94.3%. On the same count and under the same terms, the same measure for `NC(=O)NCCO`: 101%; for `O=S1(=O)c2ccccc2Oc2ccccc21`: 101%.

Consider `CCN(C(C)=O)c1ccc([N+](=O)[O-])cc1`, for which the growth is 116%. `CC(C)C(=O)OCCOc1ccc(C(C)(C)C)cc1`: the growth was 87.5%. Turning to `O=C(Oc1ccccc1Cl)c1ccc(Cl)cc1Cl`, the growth is 95.4%.

As to `CC(=O)NC(O)C(Cl)Cl` (configuration not stated), the growth is 103%. The same measure, in the same setting: the result for `NNc1ncccn1` reads 91%; that for `Ic1cccs1`, 107%. In the case of `N#CC1(O)CCCCC1`, the growth was 99.3%.

As for `COC(=O)c1cccc([N+](=O)[O-])c1`, the growth was 117%. The same measure, in the same setting: the same measure for `COC1OC(C(O)C(O)CO)C(O)C(O)C1O` (configuration not stated): 105%; for `COc1cccc(C(=O)O)c1OC`: 90.9%. Turning to `CC(=O)Oc1c(Cl)cccc1-c1ccccc1`, the growth was 104%. With `OCCc1ccc(Cl)cc1`, the growth was 92.3%. Still for that read-out and setting: the same measure for `CC(C)(N)CO[C@H]1C[C@H]2CC[C@@]1(C)C2(C)C`: 94.7%; for `O=C(NCc1ccccc1)c1cccc([N+](=O)[O-])c1`: 98.4%. Still for that read-out and setting: the result for `NNc1ncnc2c1ncn2C1OC(CO)C(O)C1O` (configuration not stated) reads 56.4%.

For the compound `CCOC(C=O)OCC`, the growth is 102%. As for `C=CCS(C)(=O)=O`, the growth was 96.7%.

As for `Cc1ccc(C2CCCCC2)cc1Br`, the growth is 100%. Regarding `C/C(=N\Nc1ccc([N+](=O)[O-])cc1[N+](=O)[O-])c1ccc(Br)cc1`, the growth was 98.4%. The same measure, in the same setting: the same measure for `C/C(=N\N=C(/C)c1cccc([N+](=O)[O-])c1)c1cccc([N+](=O)[O-])c1`: 98.9%; for `CCCCCC(=O)OCCC1CCCCC1`: 100%; for `O=C(Nc1cccc(Cl)c1)c1ccc(Cl)cc1Cl`: 89.1%. Turning to `CC(C)C1CCC(C)C(O)C1` (configuration not stated), the growth is 93.5%.

As to `O=C(O)c1ccc([N+](=O)[O-])cc1S(=O)(=O)O`, the growth was 108%. In the case of `CSc1nc2[nH]ncc2c(=O)[nH]1`, the growth is 103%. Same read-out and setting: the same measure for `CCN(C(=O)Nc1ccccc1Cl)c1ccccc1`: 98.3%; for `C=C(C)COc1ccc(C(C)(C)C)cc1`: 93.4%. The same measure, in the same setting: the result for `C1C[S+]2CC[S+]1CC2` reads 109%; that for `CC(CC(CCC(=O)O)(c1ccccc1)c1ccccc1)N(C)C` (configuration not stated), 105%; that for `CCCNS(=O)(=O)c1ccc(Cl)cc1`, 93.3%.
